Screening results (PubChem)
S2 tox: cell viability loss in ATXN counter-screen | S2 cells (HEK-293 line with an ATXN2-luciferase reporter) viability, CellTiter-Fluor protease fluorescence, 24 h | Potency, µM (series often up to 56.7 µM), actives largely listed as cytotoxic | hit rate 0.49% among 400,000; further: nearly all actives have a fitted effect of over 40% in size
TGFb inhibitor: TGF-b pathway inhibition. hit rate 1.2% among 410,000. HepG2 CAGA-GFP TGF-b/SMAD3 reporter, GFP fluorescence, 18 h; TGF-beta stimulated, 500 pg/mL final. Potency, µM (titrated, usually from 46.1 µM), hits mostly inhibitors. AID 588855; further: nearly all actives have a fitted effect of over 65% in size
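HEPG2 CAGA-GFP, 1000 cells/well; 2 h settle, 37 C; cpd via pin tool; TGF-b 500 pg/mL final; 18 h, 37 C; GFP imaging ex488/em500-530; %Activity normalised to -TGF-b and +DMSO controls; CRC fit, curve class.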
ATXN2 expr inh: ATXN2 expression inhibition; HEK-293 ATXN2-luciferase reporter, luminescence, 24 h; Potency, µM (highest dose often 57 µM), actives largely listed as inhibitors; hit rate 0.72% among 360,000; AID 1745845; further: nearly all actives have a fitted effect of over 55% in size
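ATXN2-luciferase reporter cells (luciferase flanked by upstream and downstream ATXN2 gene portions) were treated 24 h at 37 °C with compounds at up to 57 uM. SteadyGlo luminescence gave expression; GF-AFC fluorescence gave viability.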
HepG2 tox: kills HepG2 cells in TGF-b inhibitor counter-screen | HepG2 CAGA-GFP viability, ATP luminescence, 18 h | AID 588856 | hit rate 0.76% among 410,000 | Potency, µM (top dose mostly 46.1 µM), usual class: cytotoxic
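CellTiter-Glo luminescence gave cytotoxicity after 18 hours at 37 degrees C. The cells were HepG2 CAGA-GFP in 1% FBS DMEM, stimulated with 500 pg/mL TGF-beta after compound addition. %Activity was normalised to no-cell wells (complete cell-killing) and DMSO (no toxicity), and curves were fitted and classified.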
Numbers stand for hits; . = inactive; ? = inconclusive; / = no result given; ! = not active in a repeat. Hits are enriched below; roughly 2.3% of the tested compounds scored in any of these assays. The call rests on the fitted dose curve; in most records, active means well fitted curve in the direction sought with a large enough effect; inconclusive means small, poorly fitted or top-dose-only effect, or another doubt; inactive means no such curve, though single readings can be large; an effect the other way counts as inactive or inconclusive.

SMILES	S2 tox	TGFb inhibitor	ATXN2 expr inh	HepG2 tox
CCOc1ccc(NC(=O)c2oc(=O)c3ccccc3c2-c2ccc(C)cc2)cc1	.	.	.	.
C/C(=N\NC(N)=S)c1cc(-c2ccccc2)c(-c2ccccc2)s1	?	12.6µM	?	.
CNC(=S)NNC(=O)c1sc2cc(C(F)(F)F)cnc2c1-c1ccccn1	.	.	.	2.5µM
COc1cc(=O)n2c(c1C(=O)N(C)Cc1nonc1C)CCN(Cc1cccc(Cl)c1)CC2	.	/	/	/
O=C1c2cccc3cc([N+](=O)[O-])cc(c23)C(=O)N1CCN1CCCC1	.	5µM	?	.
O=Cc1ccc(-c2cccs2)s1	.	5.62µM	?	.
CS(=O)(=O)c1oc(-c2ccc(F)cc2)nc1S(=O)(=O)c1ccc(Cl)cc1	/	3.2µM	/	5µM
CC(=NNC(=S)N(Cc1ccccn1)Cc1ccccn1)c1cnccn1	?	?	1.3µM	.
C[C@@H](NCc1cc2ccccc2[nH]1)c1cccc2ccccc12	/	/	.	/
CCc1cccc(CC)c1NC(=O)c1c(C)oc2ccc(O)c(CN3CCCC3)c12	16µM	.	.	.
O=C(CCCC(=O)N/N=C\c1ccccn1)N/N=C\c1ccccn1	.	.	.	.
Oc1ccc(Cc2ccccc2)c2cccnc12	.	.	?	.
CC(=O)O[C@@H]1CC2C3CCc4cc(OC(=O)c5ccccc5)ccc4C3CCC2(C)[C@H]1OC(C)=O (some centres undefined)	.	/	.	/
Cc1oc(-c2ccccc2F)nc1Cn1c(SCc2cccc(C(F)(F)F)c2)nc2ccncc21	?	?	.	.
Cc1nn2c(NCCN3CCOCC3)c3c(nc2c1-c1ccccc1)CCCC3	.	.	?	.
C[C@@H]1CN([C@H](C)CO)S(=O)(=O)c2ccc(Br)cc2O[C@@H]1CN(C)C(=O)Nc1ccc(C(F)(F)F)cc1	22µM	?	?	.
CCOC(=O)N1CCN(Cc2ccc3c(c2)CN(C(=O)c2noc4c2CCCC4)CCO3)CC1	.	/	/	/
O=C(C=Cc1ccccn1)c1ccccc1O	/	?	?	.
Cc1ccc(-n2sc3cc(F)ccc3c2=O)c(C)c1	22µM	?	?	11µM
COc1ccc(-c2oc(NC(=O)CCl)c(C#N)c2-c2ccc(OC)cc2)cc1	/	.	18µM	13µM
COc1ccccc1NC(=O)CSc1nnc(NC(=O)Nc2ccc(C)cc2)s1	/	5.6µM	/	.
C=C1CCc2c([nH]c3ccc(OCC(C)C)cc23)C1=O	?	5µM	?	2.5µM
CCOC(=O)N1CCN(C(=O)COc2cccc3c2CCN(Cc2ccccc2C)C3=O)CC1	.	.	.	.
Cc1nc(NC(=O)C2CC2)sc1C(=O)Nc1ccccc1	.	.	.	.
CC1=C(C(=O)Nc2ccccc2F)C(c2ccsc2)C2=C(CC(C)(C)CC2=O)N1 (centres undefined)	.	.	/	.
SMILES	S2 tox	TGFb inhibitor	ATXN2 expr inh	HepG2 tox
CCOc1ccccc1-c1noc(CCCC(=O)Nc2cccc(C(F)(F)F)c2)n1	?	?	.	.
C=CCC[C@H](Cc1ccc(F)cc1)C(=O)O[C@H](CNC(=O)[C@@H](CC=C)CC(=O)N(CCO)Cc1ccccc1)c1ccccc1	22.4µM	?	?	.
COc1ccc(CNc2nc(N)nc3nc[nH]c23)cc1	/	.	/	.
O=C(NCc1ccco1)c1cnn2c1NC(c1ccccc1)CC2C(F)(F)F (centres undefined)	.	.	.	.
CC(C)(C)c1ccc(OCc2nc3ccccc3n2CCOc2ccccc2)cc1	?	.	.	.
CCOC(=O)CCC(NC(=O)c1ccc(Nc2nc3ccccc3nc2C(=O)OCC)cc1)C(=O)OCC (centres undefined)	30µM	.	27µM	.
O=C(NC1CCCCC1)c1cnn2c1NC(=C1CC1)C=C2C(F)F	/	.	/	.
CCCCNc1c(-c2cccc(SC(C)CC)c2)nc2ccc(Cl)cn12 (centres undefined)	.	?	.	.
Oc1c(C(Nc2nccs2)c2ccc(C(F)(F)F)cc2)ccc2cccnc12 (centres undefined)	.	22.4µM	12.6µM	.
Cc1ccc(-c2c(C3C4C=CCC(C)C4C(=O)N3Cc3ccccc3)ccc3ccccc23)cc1 (centres undefined)	/	.	/	.
CC(=O)O[C@@]12CO[C@@H]1C[C@H](O)[C@@]1(C)C(=O)[C@H](O)C3=C(C)[C@@H](OC(=O)C(O)[C@@H](NC(=O)OC(C)(C)C)c4ccccc4)C[C@@](O)([C@@H](OC(=O)c4ccccc4)[C@H]21)C3(C)C (some centres undefined)	/	.	/	.
Cc1noc2ncnc(Oc3ccc4ccccc4c3)c12	.	.	.	.
O=C(N/N=C/c1ccc([N+](=O)[O-])s1)C(O)c1ccccc1 (centres undefined)	?	7.9µM	?	7.9µM
Oc1cc(NCc2ccc(F)cc2)cc2cccnc12	?	?	?	11.2µM
CCOC(=O)c1ccc(NC(=O)Cn2ncc(Cl)c(Cl)c2=O)cc1	?	?	?	16µM
Cc1ccc(/C=C/C(=O)c2ccc([N+](=O)[O-])o2)cc1	8.91µM	7.94µM	?	.
CN(N=O)C(=O)N[C@@H]1[C@@H](O)[C@H](O)[C@@H](CO)O[C@@H]1O	.	/	.	/
N#CC(C#N)=C1C=CC=CN1/C(=C\c1ccco1)C(=O)c1ccccc1	?	2.2µM	?	4µM
CC[C@@H]1[C@H]2CCCC(=O)N3CC[C@@H](C[C@@H]1OC(=O)Nc1ccc4c(c1)OCO4)[C@@H]23	/	.	/	.
COc1ccccc1NS(=O)(=O)c1cccc(-n2c(O)c(C=Nc3ccccc3C(=O)O)c3ccccc3c2=O)c1	20µM	?	.	.
C=C1C(=O)[C@@]23C(CC[C@@H]1[C@H]2O)[C@@]12CO[C@]3(O)[C@@H](O)[C@@H]1C(C)(C)CC[C@@H]2O (some centres undefined)	/	/	9.7µM	/
CCOc1ccc(-c2nonc2NC(=O)c2oc3cc(Br)ccc3c2C)cc1	?	7.1µM	.	.
COc1ccc(S(=O)(=O)N2CCC(C)CC2)cc1OC	.	.	/	.
O=S(=O)(Nc1cccc(-c2nc3cccnc3s2)c1)c1ccc2c(c1)CCCC2	/	13µM	.	10µM
COC(=O)c1ccc(N2CCOCC2)c(NC(=O)Nc2cccc(OC)c2)c1	?	.	32µM	.
SMILES	S2 tox	TGFb inhibitor	ATXN2 expr inh	HepG2 tox
COc1cc(C(=O)/C=C/c2cccnc2)c([N+](=O)[O-])cc1OC	14µM	?	13µM	.
C=CCN(CC=C)S(=O)(=O)c1ccc(NC(=S)NC(=O)C2CC2)cc1	.	18µM	.	.
C=CCC[C@H](Cc1ccc(F)cc1)C(=O)OC[C@@H](Cc1c[nH]c2ccccc12)NC(=O)[C@@H](CC=C)CC(=O)N(CCO)Cc1ccccc1	15.8µM	?	?	.
CN(c1cccc(NC(=O)CN(c2ccc(F)cc2)S(C)(=O)=O)c1)S(C)(=O)=O	.	.	.	.
O=C(Nc1nnc(-c2ccco2)s1)c1ccccc1	.	.	.	.
C=C1CCN(C(CC(C)C)C(=O)NN2CCOCC2)S(=O)(=O)c2ccccc21 (centres undefined)	/	.	/	.
COc1ccc(C2=NN(C(=O)c3cccs3)C(c3ccccc3O)C2)cc1 (centres undefined)	?	12.6µM	/	.
